Source: PubChem BioAssay
ZTA counter – counter-screen for EBNA-1 inhibitors: inhibitors of Epstein-Barr virus ZTA | P03206 | ZTA-DNA binding, fluorescence polarization | inhibition, % at 11 µM | actives 0.15% (n = 320,000) | AID 2234; in the data active means inhibition above about 33%
LYPLA2 inh – counter-screen for PME1 inhibitors: inhibitors of human LYPLA2. O95372. actives 0.38% (n = 320,000). inhibition, % at 5.9 µM. recombinant LYPLA2, FP-Rh probe fluorescence polarization;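 active means inhibition above the screen-wide mean plus 3 SD, limit set per campaign, cut at about 26% in these data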
EBNA-1 inh – blocks EBNA-1 binding to DNA. actives 0.34% (n = 300,000). inhibition, % at 14.8 µM. AID 1950. EBNA-1 DNA binding, fluorescence polarization; in the data active means inhibition above about 28%
LANA-H2A inh – blocks KSHV LANA binding to histone H2A/H2B; cell-free LANA-H2A/H2B peptide, fluorescence polarization; actives 0.6% (n = 320,000); AID 2629; inhibition, % (test concentration not listed); Q9QR71; in the data active means inhibition mostly above about 10%, no sharp cut-off; inactive means mostly below about 6.7%
LYPLA1 inh – LYPLA1 (human) inhibition in PME1 counter-screen. inhibition, % at 5.9 µM. actives 0.16% (n = 320,000). O75608. recombinant LYPLA1, FP-Rh probe fluorescence polarization;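 active means inhibition above the mean of all tested compounds plus 3 SD, set per campaign, cut at about 14% in these data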;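 further: inhibitors block serine hydrolase probe labeling of LYPLA1 so polarization falls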
Zta DNA confirm – confirmation of Epstein-Barr virus ZTA DNA binding inhibitors; inhibition, % at 11.1 µM; AID 2361; Zta-ZRE DNA binding, fluorescence polarization; shares compounds with ZTA counter; actives 30% (n = 320);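 active means mean inhibition across triplicate runs above the hit threshold derived for the original primary screen, cut at about 33% in these data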
EBNA-1 counter – counter-screen for ZTA inhibitors: EBNA-1 DNA binding inhibition; fluorescence polarization; shares compounds with ZTA counter; inhibition, % at 14.8 µM; AID 2362; 320 tested, under 10 active; call rule not given here
Hits are given with their value; 0 = inactive; - = no result given. This is a sample that favours compounds with a hit; in the whole collection about 1.4% have one here.

SMILES | ZTA counter | LYPLA2 inh | EBNA-1 inh | LANA-H2A inh | LYPLA1 inh | Zta DNA confirm | EBNA-1 counter
C#CCOCCOCCOCCNc1nc(N2CCN(C(=O)CCCCCCCCCCNC(=O)[C@@H](CCSC)n3cc(CCO)nn3)CC2)nc(N2CCN(C(=O)CCCCCCCCCCNC(=O)[C@H]([C@@H](C)CC)n3cc(CCCCN=C(N)N)nn3)CC2)n1 | 121 | 0 | 0 | 0 | 0 | 59 | 0
CCOC(=O)C1=C(COC(=O)c2ccc(OC)c(OC)c2OC)NC(=O)NC1C (stereo unspecified) | 0 | 0 | 0 | 0 | 0 | - | -
Cc1nc(Nc2cnc(/C=C/c3cc(C(=O)Nc4cccc(C(F)(F)F)c4)ccc3C)cn2)cc(N2CCNCC2)n1 | 45 | 0 | 0 | 0 | 0 | 0 | 0
C=CCNC(=S)NNC(=O)c1cccc(Br)c1 | 0 | 0 | 0 | 0 | 0 | - | -
N/C(=N\OC(=O)COc1ccc(Br)cc1Cl)c1ccccn1 | 74 | 0 | 0 | 0 | 0 | 0 | 0
CCCCCCCCCC[N+](C)(C)CC/C=C1/c2ccccc2Sc2ccc(Cl)cc21 | 34 | 0 | 0 | 0 | 0 | 0 | 0
CC[N+](C)(C)CC/C=C1/c2ccccc2Sc2ccc(Cl)cc21 | 0 | 0 | 0 | 0 | 0 | - | -
CN(CC(=O)Nc1cccc(F)c1)C(=O)c1cccc(S(=O)(=O)N2CC3(C)CC2CC(C)(C)C3)c1 (stereo unspecified) | 0 | 0 | 0 | 0 | 0 | - | -
CCOc1ccccc1/C=C/c1onc(C)c1S(=O)(=O)N1CCC(C(=O)N2CCCCCC2)CC1 | 0 | 0 | 0 | 0 | 0 | - | -
Cc1ccc(S(=O)(=O)N(C)c2ccccc2C(=O)N2CCCC2)cc1 | 155 | 0 | 0 | 0 | 0 | 0 | 0
COC(=O)c1ccc(N/C=C\C(=O)c2ccc3c(c2)OCO3)cc1 | 0 | 0 | 0 | 0 | 0 | - | -
C#CCOc1c(/C=C\c2nc(O)c([N+](=O)[O-])c(=O)[nH]2)cc(Br)cc1OC | 50 | 0 | 0 | 0 | 0 | 0 | 0
Cc1cc(N2CCCC2=O)ccc1S(=O)(=O)NC1CCCCC1 | 0 | 0 | 0 | 0 | 0 | - | -
COc1ccc(C(=O)Nc2nnc(SCC(=O)NCc3ccco3)s2)cc1OC | 0 | 0 | 0 | 0 | 0 | - | -
Cc1ccc(/C(N)=N/OC(=O)CN(C)S(=O)(=O)c2ccc(C)cc2)cc1 | 0 | 0 | 0 | 0 | 0 | - | -
OC(Cn1cnnc1)c1ccccc1 (stereo unspecified) | 53 | 0 | 0 | 0 | 0 | 0 | 0
COc1cccc2c(=O)n(CC(=O)N3CCc4ccccc43)ccc12 | 0 | 0 | 0 | 0 | 0 | - | -
CN(Cc1ccccc1F)C(=O)c1ccc(Oc2ccccc2)cc1 | 0 | 0 | 0 | 0 | 0 | - | -
CCCCCCCCCCC[N+](C)(C)CC/C=C1/c2ccccc2Sc2ccc(Cl)cc21 | 40 | 0 | 0 | 0 | 0 | 0 | 0
C=CCOc1ccc(/C=C2\SC(=S)N(N3CCOCC3)C2=O)cc1 | 41 | 0 | 0 | 0 | 0 | 0 | 0
CN1CCC(OC(c2ccccc2)c2ccccc2)CC1 | 60 | 0 | 0 | 0 | 0 | 0 | 0
CCN(CC)CCOC(=O)c1ccc(N/C=C(/C#N)c2nc(-c3ccc(OC)cc3)cs2)cc1 | 47 | 0 | 0 | 0 | 0 | 0 | 0
CN1CCN(C(=O)c2ccc3c(c2)N(Cc2ccc(F)cc2)C(=O)c2ccccc2S3=O)CC1 (stereo unspecified) | 0 | 0 | 0 | 0 | 0 | - | -
CC1CCN(C(=O)c2nc[nH]c2C(=O)N2CCC(C)CC2)CC1 | 0 | 0 | - | 0 | 0 | - | -
COc1cc(-c2c(NC(=O)c3ccco3)oc3ccccc3c2=O)cc(OC)c1OC | 0 | 0 | 0 | 0 | 0 | - | -
SMILES | ZTA counter | LYPLA2 inh | EBNA-1 inh | LANA-H2A inh | LYPLA1 inh | Zta DNA confirm | EBNA-1 counter
COc1cc2cccc(OC)c(=O)c2c(OC)c1OC | 0 | 0 | 0 | 0 | 0 | - | -
OCCN(CCO)CC(O)Cn1c2ccccc2c2ccccc21 (stereo unspecified) | 61 | 0 | 0 | 0 | 0 | 0 | 0
O=c1c(O)cccc2cc(O)c(O)c(O)c12 | 33 | 0 | 0 | 0 | 0 | 0 | 0
CC(C)[C@H](NC(N)=O)C(=O)Nc1ccc(OCc2ccccc2)cc1 | 0 | 0 | 0 | 0 | 0 | - | -
CCOC(=O)N1CCN(S(=O)(=O)c2c(C(=O)N3CCCCC3)c(C)n(C)c2C)CC1 | 0 | 0 | 0 | 0 | 0 | - | -
O=C(NCc1ccco1)c1ccccc1SCC(=O)N1CCCC1 | 0 | 0 | - | 0 | 0 | - | -
CC12CCC(c3c(C(=O)O)nn(-c4ccc(F)cc4)c31)C2(C)C (stereo unspecified) | 0 | 0 | 0 | 0 | 0 | - | -
COc1cc(/C=C2\COC/C(=C\c3ccc(O)c(OC)c3)C2=O)ccc1O | 52 | 0 | 0 | 0 | 0 | 42 | 0
O=C(NCc1cnn(-c2ccccc2)c1)C1CCC(=O)N(C2CC2)C1 (stereo unspecified) | 0 | 0 | 0 | 0 | 0 | - | -
COc1ccc(C2=NN(C(C#N)c3ccc(OC)cc3)C(c3ccccc3)C2)cc1 (stereo unspecified) | 35 | 0 | 0 | 0 | 0 | 0 | 0
CC(=O)Nc1cccc(NC(=O)COc2ccccc2C)c1 | 94 | 0 | 0 | 0 | 0 | 0 | 0
O=C(O)CC(C(=O)O)N1C(=O)/C(=C/c2ccc(-c3nc4ccccc4s3)o2)SC1=S (stereo unspecified) | 59 | 0 | 0 | 0 | 0 | 64 | 0
O=S(=O)(Nc1c(S(=O)(=O)c2ccccc2)c2nc3ccccc3nc2n1C1CCCCC1)c1ccccc1 | 0 | 0 | 0 | 0 | 0 | - | -
Cc1ccc(O)c(CNCCNCc2cc(C)ccc2O)c1 | 46 | 0 | 0 | 0 | 0 | 0 | 0
COc1ccc(OC)c2c1C(=O)C(Cl)=C(Cl)C2=O | 0 | 0 | 0 | 0 | 0 | - | -
Cc1cccc(NC(=O)CCNS(=O)(=O)c2ccc3[nH]c(=O)oc3c2)c1 | 198 | 0 | 0 | 0 | 0 | 0 | 0
CC1C/C(=C/c2ccncc2)C(=O)/C(=C/c2ccncc2)C1 (stereo unspecified) | 43 | 0 | 0 | 0 | 0 | 48 | 0
